# Assay outcomes deposited in PubChem by several laboratories.
# BH1578 lux ind – quorum light induction in luxS cqsA deficient V. cholerae | V. cholerae BH1578 lux reporter, luminescence, 6 h | activation, % at 18.7 µM | 350,000 tested, 0.16% active | AID 588436; in the data active means activation mostly above about 9.7%, no sharp cut-off
# PriA SSB inh – K. pneumoniae PriA-SSBct interaction inhibition; inhibition, % at 33 µM; 430,000 tested, 0.6% active; AlphaScreen SSBct-PriA binding, biotinylated peptide; in the data active means inhibition mostly above about 37%, no sharp cut-off; inactive means mostly below about 20%;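 further: plate controls were negative control peptide for no effect and reference peptide for full effect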
# Mtb hypoxia inh – reduces hypoxia-regulated biosensor signal in M. tuberculosis | M. tuberculosis hypoxia-regulated fluorescent reporter, fluorescence | fluorescence inhibition, % (no concentration beside the values) | 300,000 tested, 0.1% active; in the data active means fluorescence inhibition mostly above about 23%, no sharp cut-off; inactive means mostly below about 17%
# MazF activator – increases E. coli MazEF RNase cleavage of RNA. P0AE70. 350,000 tested, 0.32% active. activation, % at 20 µM. AID 504720. FAM/BHQ RNA-DNA oligo cleavage fluorescence, 5 h; in the data active means activation above about 50%
# Target sequence (P0AE70 whole entry, looked up): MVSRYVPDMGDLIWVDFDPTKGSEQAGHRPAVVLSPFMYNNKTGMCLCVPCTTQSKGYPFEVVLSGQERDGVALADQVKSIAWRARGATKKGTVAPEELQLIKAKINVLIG
# Active calls of the source: *; i = inactive; . = no result shown; + = active, no number; ! = not active in a repeat. Sampled rows, rich in hits. Any-hit rate of the full collection: about 0.94%.
SMILES,BH1578 lux ind,PriA SSB inh,Mtb hypoxia inh,MazF activator
CCOC(=O)c1sc(NC(=S)NC(=O)c2ccccc2Cl)c(C(=O)OCC)c1C,-0.6,-1.5,0.2,7.5
NNC(=O)c1nc[nH]c1C(=O)Nc1ccccn1,-1.9,59.0*!,.,5.4
COc1ccc(OC)c(NC(=O)CSc2nnc(Cc3cccn3C)n2Cc2ccccc2)c1,.,39.0*,.,.
CC(=O)N1CCC(=NNS(=O)(=O)c2cccc([N+](=O)[O-])c2)CC1,1.1,-2.3,-0.9,53.0*
Cc1ccc(C(=O)NCCCNc2ccc(C(F)(F)F)cc2[N+](=O)[O-])cc1,0.2,-26.6,6.6,3.7
COC(=O)c1sccc1S(=O)(=O)N1CC(S(=O)(=O)c2ccc(OC)cc2)C1,.,-22.0,.,.
COc1ccc(S(=O)(=O)N2Cc3ccccc3CC2C(=O)Nc2ccc3c(c2)OCO3)cc1 (stereo not drawn),-0.3,11.9,.,5.2
Cc1ccc(N2C(=O)c3ccccc3C2=O)cc1,-0.4,-3.0,10.5,6.8
CCOC(=O)CC(C)(C)C(C)=NNc1ccc([N+](=O)[O-])cc1[N+](=O)[O-],.,44.0*,6.9,.
O=C(COC(=O)C1COc2ccccc2O1)Nc1cccc(Cl)c1 (stereo not drawn),-0.2,-6.7,10.4,8.7
N#C/C(=C/c1ccc(-c2ccccc2[N+](=O)[O-])o1)C(N)=O,3.7,-7.4,5.2,54.2*
COc1cccc(N2C[C@H](CNS(=O)(=O)c3ccc4ccccc4c3)OC2=O)c1,.,3.0,.,.
C=CCN1C(=O)S/C(=C\c2ccc(N3CCOCC3)cc2C)C1=O,i,-14.6,7.5,103.4*
NNc1nc2ccccc2[nH]c1=O,.,38.0*,.,.
CC(Nc1cc(N2CCN(C(=O)C(C)(C)C)CC2)ccc1[N+](=O)[O-])c1ccccc1 (stereo not drawn),i,41.2*,4.2,-6.0
Cc1cc2cc(CNC(=O)c3ccc4c(c3)OCO4)ccc2n1C,i,39.0*!,0.9,13.0
CC1CC(C)CN(c2oc(Cc3ccccc3)nc2C#N)C1 (stereo not drawn),-0.2,54.8*,0.9,-4.5
Cc1cc2cc(C(c3nnnn3Cc3ccco3)N3CCc4ccccc43)c(=O)[nH]c2cc1C (stereo not drawn),i,8.9,-5.8,79.2*
CCCCn1c(NS(=O)(=O)c2ccc(C)cc2)c(S(=O)(=O)c2ccc(C)cc2)c2nc3ccccc3nc21,.,61.8*,.,.
COC(=O)c1cccc(Nc2nc(C)nc3c2oc2ccccc23)c1,.,-13.0,.,.
Cc1ccc(C)c(S(=O)(=O)NCC(=O)Nc2sc3c(c2C(N)=O)CCC(C)C3)c1 (stereo not drawn),3.8,-14.2,.,56.1*
O=C(O)c1ccc(C2CCCC2)cn1,.,100.3*,.,.
CCSc1nnc(NC(=O)CSc2nnc3[nH]c(=O)c(C)c(C)n23)s1,.,0.0,.,.
Cc1ccc(C2C3=C(CC(C)(C)CC3=O)NC3=C2C(=O)c2ccccc23)cc1 (stereo not drawn),-0.4,50.8*,13.1,10.0
CCc1nnc(-c2ccc(NC(=O)c3cc(=O)c4ccccc4o3)cc2)o1,.,-16.0,.,.
SMILES,BH1578 lux ind,PriA SSB inh,Mtb hypoxia inh,MazF activator
O=C(Nc1ccc(F)c(F)c1)C(=O)N1CCC(Cc2ccccc2)CC1,.,-13.0,.,.
Cc1nnsc1C(=O)NC1CCN(c2nccs2)C1 (stereo not drawn),.,4.0,.,.
O=C(NCCn1nc(-n2cncn2)ccc1=O)c1ccco1,.,2.0,.,.
Cc1ccc(Cn2c(O)c(N=O)c3ccccc32)cc1,20.1,3.4,-13.1,5.5
Cc1ccc(C(=O)COC(=O)CSc2cccc3cccnc23)c(C)c1,-0.7,77.8*,.,-6.5
Cc1cc(C)c(S(=O)(=O)NCCc2ccc3c(c2)CCCN3C)cc1C,.,40.0*,.,.
CC(Oc1ccccc1)C(=O)NCCSc1c(-c2ccc(F)cc2)[nH]c2ccccc12 (stereo not drawn),.,-4.0,.,.
COc1cc2c3nnc(-c4ccc(F)cc4)c-3cn(Cc3ccccc3)c2cc1OC,-0.2,-3.2,.,+
COc1ccccc1-c1cn2nnc(C(=O)NCc3c(C)noc3C)c2c(=O)[nH]1,.,25.0*,.,.
CCCN1CCCc2cc(CCNS(=O)(=O)Cc3ccc(F)cc3)ccc21,.,77.0*,.,.
COc1cn(CC(=O)NC2CCCC2)c(CSc2nnnn2C)cc1=O,.,-4.0,.,.
c1ccc2sc(NC3=NCN(Cc4ccc5c(c4)OCO5)CN3)nc2c1,-0.4,-9.3,-4.5,9.1
Cc1ccnc(Nc2cc(N3CCN(C(=O)c4ccc(F)cc4Cl)CC3)ncn2)c1,.,-5.0,.,.
c1ccc(CCN2CN=C(Nc3nc4ccccc4s3)NC2)cc1,0.6,-10.3,5.3,6.0
O=C(O)c1ccc(/C=N/Nc2nc3ccccc3[nH]2)cc1,-0.4,i,.,-7.1
Oc1ccc(COc2cccc3cccnc23)c2cccnc12,.,32.4,.,.
CCOc1cc2c(cc1C=O)OC(C)C2 (stereo not drawn),0.4,-1.2,16.8,0.1
O=C(Oc1ccc(OC(=O)c2ccncc2)cc1)c1ccncc1,2.3,0.4,37.3*,-3.3
COc1ccccc1Nc1c2c(nc3ccc(Cl)cc13)CCC2,.,4.5,.,.
CCCCCn1c(NS(=O)(=O)c2ccc(Cl)cc2)c(S(=O)(=O)c2ccc(C)cc2)c2nc3ccccc3nc21,.,43.0,.,.
COc1ccc(O)c(C=NNC(=S)Nc2cccc(S(=O)(=O)N(C)C)c2)c1,.,98.5,7.6,.
C=CCSc1nc(N)c(C#N)c(-c2ccc(OCc3ccccc3)cc2)c1C#N,.,-11.0,.,.
COc1ccccc1N(CCC#N)C(=O)CSc1nnc2ccccn12,0.9,-2.5,24.4,3.6
CCc1nn2c(NCC3CCCO3)cc(C)nc2c1-c1ccccc1 (stereo not drawn),.,-18.0,.,.
CS(=O)(=O)N1CCC(C(=O)N2CCN(c3nc(-c4ccsc4)cs3)CC2)CC1,.,-13.0,.,.
SMILES,BH1578 lux ind,PriA SSB inh,Mtb hypoxia inh,MazF activator
CCOC(=O)c1c(NC(=O)Nc2ccc(C)cc2)sc2c1CCN(C)C2,-0.3,5.4,-2.8,50.3*
CCN1C(=O)C(=C2C=Cc3cc(C)ccc3N2CC)OC1=S,.,.,23.1,.
CCN(CC)c1ccc(NC(=O)c2ccc(S(=O)(=O)N3CCOCC3)cc2)cc1,-2.0,-0.9,4.0,8.7
COc1cc2c3nnc(-c4ccc(F)cc4)c-3cn(Cc3ccc(F)cc3)c2cc1OC,0.0,-12.1,.,117.9*
COc1ccc(S(=O)(=O)N2CCCCCC2)cc1NC(=O)c1ccccc1,-1.3,-13.4,3.3,-0.8
CCCn1nnnc1NCc1ccccc1OCC,-0.2,-0.5,.,-14.8
NC(CC(=O)Nc1ccc(F)c(Cl)c1)=NOC(=O)c1cccs1,.,-4.0,.,.
O=[N+]([O-])c1cccc(/C=C/c2nc(C=Nc3ccccc3)c(O)o2)c1,-1.2,-16.1,1.1,133.1*
CCN(CC)c1ccc(SS(=O)(=O)O)cc1,-5.6,43.2*,-1.5,-3.4
Cc1nc2cc(NS(=O)(=O)c3ccc(C(C)(C)C)cc3)ccc2s1,.,-9.0,.,.
CN1\C(=C/C=C/C=C/C=[N+](C)C)C(C)(C)c2ccccc21,-0.2,.,5.7,477.0*
O=C(NCc1cc(-c2ccco2)on1)c1ccc(Br)o1,.,39.0*,.,.
O=C(O)c1ccc(Br)cn1,-0.2,-3.4,2.2,-0.1
CCc1ccc(Nc2n[n+](-c3ccccc3)c(-c3ccc(N(CC)CC)cc3)s2)cc1,-0.8,-5.2,.,-70.0
CN(C)CCN(C(=O)c1ccc(C(=O)c2ccccc2)cc1)c1nc2cc3c(cc2s1)OCCO3,i,48.5*,5.3,-0.8
N#Cc1ccc(N2C(=O)[C@@H]3C(C(=O)c4ccc5ccccc5n4)=NN[C@@H]3C2=O)cc1,-1.0,-10.0,.,120.3*
